Source: the supplement of paper PMC12350171
Structures can show the parent of a compound that is named as a salt. Unmarked numbers belong to inactive results.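 The calls were made as follows: active = AUC significantly below DMSO controls by Student t-fit with adjusted P under 0.01; inactive = not significantly reduced.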

The compounds below were run on Haemophilus parainfluenzae (assay: growth AUC normalised to DMSO control (fraction of control); higher = less growth inhibition, active = hit call of the paper). Conditions: 20 µM.
Summary of the method: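 Hemin and NAD were added to the medium for Haemophilus parainfluenzae. All pathogens, after two anaerobic passages, were inoculated at a starting OD578 of 0.01 into pre-reduced mGAM plates with 20 μM compound and 1% DMSO under breathable seals, and OD578 was read hourly for 24 h in three biological replicates. AUC of each growth curve was obtained with the trapezoidal rule up to the exponential-to-stationary transition and normalised to DMSO controls from the same plate.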

SMILES	growth AUC normalised to DMSO control
CN1[C@@H]2CC[C@H]1C[C@@H](OC(c1ccccc1)c1ccccc1)C2 [Benztropine mesylate]	1
CN(C)CCOc1ccc(/C(=C(/CCCl)c2ccccc2)c2ccccc2)cc1 [Toremifene]	0.997
N/C(=N\C(=O)c1nc(Cl)c(N)nc1N)NCc1ccccc1 [Benzamil hydrochloride]	0.991
COc1ccc(CC2c3cc(OC)c(OC)cc3CC[N+]2(C)CCC(=O)OCCCCCOC(=O)CC[N+]2(C)CCc3cc(OC)c(OC)cc3C2Cc2ccc(OC)c(OC)c2)cc1OC (configuration not stated) [Atracurium besylate]	1.06
CC(CNC1CCCCC1)OC(=O)c1ccccc1 (configuration not stated) [Hexylcaine hydrochloride]	0.995
CCN[C@H]1C[C@H](C)S(=O)(=O)c2sc(S(N)(=O)=O)cc21 [Dorzolamide hydrochloride]	1.03
COc1cc(OC)c(C(=O)CCCN2CCCC2)c(OC)c1 [Buflomedil hydrochloride]	1.01
OCCN(CCO)c1nc(N2CCCCC2)c2nc(N(CCO)CCO)nc(N3CCCCC3)c2n1 [Dipyridamole]	0.993
N[C@H]1CONC1=O [(S,-) Cycloserine]	0.989
O=C1CCc2cc(OCCCCc3nnnn3C3CCCCC3)ccc2N1 [Cilostazol]	1.26
COc1cccc(N(C)C(=S)Oc2ccc3c(c2)CCCC3)n1 [Liranaftate]	1.01
Cc1cccn2c(=O)c(-c3nnn[nH]3)cnc12 [Pemirolast potassium]	0.933
C[C@H](CCC(=O)O)[C@H]1CC[C@H]2[C@@H]3[C@H](O)C[C@@H]4C[C@H](O)CC[C@]4(C)[C@H]3CC[C@]12C [Chenodiol]	0.95
COC1=CC(=O)C[C@@H](C)[C@]12Oc1c(Cl)c(OC)cc(OC)c1C2=O [Griseofulvin]	1.02
CC1CC(OC(=O)c2ccccc2O)CC(C)(C)C1 (configuration not stated) [Homosalate]	0.983
O=C1CN(/N=C/c2ccc(-c3ccc([N+](=O)[O-])cc3)o2)C(=O)N1 [Dantrolene sodium salt]	1.03

SMILES	growth AUC normalised to DMSO control
Cn1cnc([N+](=O)[O-])c1Sc1ncnc2[nH]cnc12 [Azathioprine]	1.11
CCC(=O)O[C@]1(C(=O)SCF)[C@H](C)C[C@H]2[C@@H]3C[C@H](F)C4=CC(=O)C=C[C@]4(C)[C@@]3(F)[C@@H](O)C[C@@]21C [Fluticasone propionate]	0.997
CCCCc1nc(Cl)c(CO)n1Cc1ccc(-c2ccccc2-c2nnn[nH]2)cc1 [Losartan]	1.45
Clc1ccc(C(Cn2ccnc2)OCc2c(Cl)cccc2Cl)c(Cl)c1 (configuration not stated) [Isoconazole]	0.972
O=C(O)Cc1cc(I)c(Oc2ccc(O)c(I)c2)c(I)c1 [Tiratricol]	0.896
CN1CCc2c(c3ccccc3n2Cc2ccccc2)C1 [Mebhydroline 1,5-naphtalenedisulfonate]	0.932
Cc1oncc1C(=O)Nc1ccc(C(F)(F)F)cc1 [Leflunomide]	0.978
Oc1c(Cl)cc(Cl)c(Cl)c1Cc1c(O)c(Cl)cc(Cl)c1Cl [Hexachlorophene]	0.0305 (active)
CN(c1nccc(=O)[nH]1)C1CCN(c2nc3ccccc3n2Cc2ccc(F)cc2)CC1 [Mizolastine]	1.11
Cc1nc2ccccn2c(=O)c1CCN1CCC(C(=O)c2ccc(F)cc2)CC1 [Pirenperone]	0.982
O=C(O)c1cccnc1 [Niacin]	1.07
CC(=O)OCC(=O)NCCCOc1cccc(CN2CCCCC2)c1 [Roxatidine acetate hydrochloride]	0.971
N=C(NCCCCCCNC(=N)NC(=N)Nc1ccc(Cl)cc1)NC(=N)Nc1ccc(Cl)cc1 [Chlorhexidine]	0.139 (active)
CC(C)(C(=O)c1cccnc1)c1cccnc1 [Metyrapone]	0.991
CC(C)NCC(O)c1cc(O)cc(O)c1 (configuration not stated) [Metaproterenol sulfate]	0.99
CCCCC1C(=O)N(c2ccccc2)N(c2ccc(O)cc2)C1=O (configuration not stated) [Oxyphenbutazone]	1.08
